Many of the other results were omitted from the sample, so hits are more common in it than they were.
RORg inh – inhibitors of mouse ROR gamma transcriptional activity. P51450. Drosophila S2 Gal4-RORgamma UAS-luciferase reporter, 20 h. Potency, µM (highest dose often 53.6 µM), without a hit: at the top dose activity change, negative = inhibition, actives largely listed as inhibitors. hit rate 5.4% among 310,000. AID 2551; also: potency is read from the fitted curve at half-maximal effect; % is scaled to controls: 0 for no effect and ±100 for the full control effect; nearly all actives have a fitted effect of over 60% in size
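Read-out: Photinus luciferase luminescence; inhibitors lower reporter signal. Insect Schneider cells with Gal4-ROR gamma fusion under metallothionein promoter, UAS reporter; 700 uM final copper sulfate induction, 20 hr, ambient temperature.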
ERG Ets-DNA blk – inhibitors of human ERG Ets domain-DNA interaction; P11308; fluorescence polarization, His-ERG Ets domain / labelled DNA; Potency, µM (highest dose often 76.9 µM), without a hit: at the top dose FP activity, negative = inhibition, actives largely listed as inhibitors; hit rate 0.028% among 370,000; active = well fitted inhibition curve with a large enough effect in the polarisation, with a control signal flat; inconclusive = small, poorly fitted or top-dose-only effect, or effect the other way, or a change in a side signal; inactive = no such curve, though single readings can be large or run the other way; the % refers to the polarisation;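 also: polarization taken with two DNA probes labelled with fluorescein and Texas red; potency is read from the fitted curve at half-maximal effect; % of control where 0% means no effect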
Target sequence (P11308 whole entry, looked up, the tested form may be a part): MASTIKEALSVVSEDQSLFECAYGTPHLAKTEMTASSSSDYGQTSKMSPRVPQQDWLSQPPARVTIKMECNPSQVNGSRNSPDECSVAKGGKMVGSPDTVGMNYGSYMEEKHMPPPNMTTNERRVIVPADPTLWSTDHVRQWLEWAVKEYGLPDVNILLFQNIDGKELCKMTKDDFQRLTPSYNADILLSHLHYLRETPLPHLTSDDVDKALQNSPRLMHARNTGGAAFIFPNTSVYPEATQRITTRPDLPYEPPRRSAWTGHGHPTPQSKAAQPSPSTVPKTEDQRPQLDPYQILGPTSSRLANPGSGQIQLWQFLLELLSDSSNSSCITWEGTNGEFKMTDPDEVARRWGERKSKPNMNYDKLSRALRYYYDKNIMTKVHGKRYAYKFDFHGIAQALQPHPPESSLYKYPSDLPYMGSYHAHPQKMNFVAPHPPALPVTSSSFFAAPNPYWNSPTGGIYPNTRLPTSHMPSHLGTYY
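His-tagged ERG Ets domain (1 uM in the protein solution; 300mM KCl, 50mM Tris-HCl, 1mM EDTA, 1mM DTT, pH 7.5) received compound, then a probe mix of 5 nM fluorescein-DNA and 100nM Texas-615-DNA. Fluorescence polarization was read for both dyes.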
Gal4-VP16 FLuc – counter-screen for ROR gamma inhibitors: Gal4-VP16 reporter; hit rate 3.5% among 310,000; AID 2546; Drosophila S2 Gal4-VP16 UAS-luciferase, luminescence, 20 h; Potency, µM (series often up to 53.6 µM), inactives show at the top dose activity, negative = inhibition, most hits filed as inhibitors;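 also: Gal4-VP16 expression switched on by copper sulfate through the metallothionein promoter; potency is read from the fitted curve at half-maximal effect; % is scaled to controls: 0 for no effect and ±100 for the full control effect; nearly all actives have a fitted effect of over 50% in size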
Giardia kill – Giardia lamblia killing | Giardia lamblia trophozoite viability | activity change, % at 7.66 µM, hits read low | hit rate 0.15% among 340,000; in the data active = activity change below about -80%; inconclusive = between about -30% and that limit;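 also: parasites exposed to compound for two days anaerobically before the ATP read; % is scaled to controls: 0 for no effect and ±100 for the full control effect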
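Compounds were tested on trophozoites seeded at 100 cells/well and held 48 hrs at 37 deg C anaerobically. An ATP-based luminescent kit measured the remaining live cells.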
a7 integrin act – activators of alpha7 integrin expression for muscular dystrophy; alpha7betagal myoblasts, beta-gal FDG fluorescence, 48 h; Potency, µM (doses to about 38.3 µM), inactives show at the highest dose activation, usual class: activators; hit rate 0.064% among 350,000; AID 624291;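 also: potency is read from the fitted curve at half-maximal effect; 100% = response of the positive control SU9516; nearly all actives have a fitted effect of over 60% in size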
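alpha7betagal+/- myoblasts (passage 13, 250/well) treated 48 h at 37C with compounds at 1:260 dilution of DMSO stock. Lysed, then beta-galactosidase activity read as FDG fluorescence (ex 480/em 540) after 30 min, with pre-read for autofluorescence.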
The depositor's hits bear a star; [ ] = dose if it differs, or a comment. Unless noted, calls follow the shape of the dose curve; as a rule, active = well fitted curve in the direction sought with a large enough effect; inconclusive = small, poorly fitted or top-dose-only effect, or another doubt; inactive = no such curve, though single readings can be large; an effect the other way counts as inactive or inconclusive.

How did O=C1NC[C@H](c2ccccc2)N(CCc2cc(C(F)(F)F)cc(C(F)(F)F)c2)C1=O do in these assays?
RORg inh: 20%; ERG Ets-DNA blk: 0%; Gal4-VP16 FLuc: -10%; Giardia kill: 13; a7 integrin act: 6%

Results for C=C(C)C1Cc2c(C)nn(-c3nc(C)cc(C)n3)c2C1 (centres undefined) ?
RORg inh: 0.35µM*; ERG Ets-DNA blk: -3%; Gal4-VP16 FLuc: 2µM*; Giardia kill: -10; a7 integrin act: -9%

How did COc1cc(/C=N/n2c(C)n[nH]c2=S)ccc1OCc1ccc(F)cc1 do in these assays?
RORg inh: 4µM*; ERG Ets-DNA blk: -1%; Gal4-VP16 FLuc: 13%; Giardia kill: inconclusive; a7 integrin act: 31%

Results for C(=N\NC1=Nc2cccc3cccc1c23)/c1cccnc1 ?
RORg inh: inconclusive; ERG Ets-DNA blk: 28%; Gal4-VP16 FLuc: -6%; Giardia kill: -15; a7 integrin act: -9%

How did Cc1c(NC(=S)NC(=O)C(C)(C)C)cccc1[N+](=O)[O-] do in these assays?
RORg inh: 14µM*; ERG Ets-DNA blk: -2%; Gal4-VP16 FLuc: 20µM*; Giardia kill: -1; a7 integrin act: 3%

How did CCn1c(CSc2nnc(-c3ccncc3)n2C)nc2cc(C(=O)O)ccc21 do in these assays?
RORg inh: -2%; ERG Ets-DNA blk: 25µM*; Gal4-VP16 FLuc: 1%; Giardia kill: 9; a7 integrin act: -3%

How did CNc1nnc(SCC(=O)c2cc(C)n(C3CC3)c2C)s1 do in these assays?
ERG Ets-DNA blk: -5%; Giardia kill: -26; a7 integrin act: 13µM*

How did C=CCn1c(-c2cccn(Cc3cccc(Cl)c3)c2=O)n[nH]c1=S do in these assays?
RORg inh: 13µM*; ERG Ets-DNA blk: -4%; Gal4-VP16 FLuc: inconclusive; Giardia kill: -15; a7 integrin act: 13%

How did O=C(NC(=S)Nc1cccc2c(O)cccc12)c1ccccc1[N+](=O)[O-] do in these assays?
RORg inh: inconclusive; ERG Ets-DNA blk: -16%; Gal4-VP16 FLuc: inconclusive; Giardia kill: 7; a7 integrin act: -21%

What do the screens show for `COC(=O)c1sccc1NC(=S)Nc1ccccc1`?
RORg inh: 16µM*; Gal4-VP16 FLuc: inconclusive; Giardia kill: 17; a7 integrin act: 32%

What do the screens show for `CC(=O)Nc1cccc(C(=O)OCC(=O)NC(=O)C2CCCCC2)c1`?
Giardia kill: 8

Results for O=C(CCc1ccccc1)NC(=S)Nc1ccccc1Br ?
RORg inh: 3.5µM*; ERG Ets-DNA blk: -3%; Gal4-VP16 FLuc: inconclusive; Giardia kill: -10; a7 integrin act: -30%

How did CCn1c(=S)[nH]c2ccccc21 do in these assays?
RORg inh: inconclusive; ERG Ets-DNA blk: 1%; Gal4-VP16 FLuc: inconclusive; Giardia kill: -12; a7 integrin act: -7%

How did COc1ccc(CNC(=S)N/N=C/c2ccncc2)cc1 do in these assays?
RORg inh: inconclusive; ERG Ets-DNA blk: -9%; Gal4-VP16 FLuc: inconclusive; Giardia kill: -15; a7 integrin act: -45%

What do the screens show for `CCOC(=O)c1sc(NC(=S)NC(=O)C2CC2)cc1C`?
RORg inh: 1µM*; ERG Ets-DNA blk: -12%; Gal4-VP16 FLuc: 1µM*; Giardia kill: 4; a7 integrin act: 18%

What do the screens show for `O=C(N/N=C/c1ccc(Sc2ccccn2)o1)c1cc2ccccc2cc1O`?
RORg inh: 16µM*; ERG Ets-DNA blk: -5%; Gal4-VP16 FLuc: 19%[0.365 µM]; Giardia kill: 12; a7 integrin act: 4%

How did C/C(=N\NC(=O)c1c[nH]c2ccccc12)c1ccccn1 do in these assays?
RORg inh: 3.5µM*; ERG Ets-DNA blk: 5%; Gal4-VP16 FLuc: inconclusive; Giardia kill: -7; a7 integrin act: -17%

How did Cc1ccc(Cn2c(=S)[nH]c3ccccc3c2=O)cc1 do in these assays?
RORg inh: 4µM*; ERG Ets-DNA blk: -1%; Gal4-VP16 FLuc: 6.3µM*; Giardia kill: -13; a7 integrin act: 13%

What do the screens show for `Cc1nn(C)c(C(=O)NN)c1Cl`?
RORg inh: 11µM*; ERG Ets-DNA blk: 2%; Gal4-VP16 FLuc: -5%; Giardia kill: 1; a7 integrin act: 7%

What do the screens show for `CC(C)N=C1NN=C(c2ccc(F)cc2)CS1`?
RORg inh: 7.1µM*; ERG Ets-DNA blk: 19%; Gal4-VP16 FLuc: inconclusive; Giardia kill: -21; a7 integrin act: 16%

Results for O=C(Nc1ccccc1N1CCOCC1)c1ccco1 ?
RORg inh: -14%; ERG Ets-DNA blk: -2%; Gal4-VP16 FLuc: 17%; Giardia kill: -15; a7 integrin act: 13%

How did CCc1cc(=O)oc2c3c(cc(OCC(=O)NCCCCCC(=O)O)c12)OC(C)(C)CC3 do in these assays?
RORg inh: 1%; ERG Ets-DNA blk: -2%; Gal4-VP16 FLuc: 0%; Giardia kill: -4; a7 integrin act: 10%

How did COc1cccc(C2CC(c3cccc(NS(C)(=O)=O)c3)=NN2C(=O)c2ccccc2)c1OC (centres undefined) do in these assays?
RORg inh: 2µM*; ERG Ets-DNA blk: 2%; Gal4-VP16 FLuc: -13%; Giardia kill: 10; a7 integrin act: -18%

What do the screens show for `Fc1ccccc1N=C1NN=C(c2ccccc2)CS1`?
RORg inh: inconclusive; ERG Ets-DNA blk: -3%; Gal4-VP16 FLuc: -17%; Giardia kill: -11; a7 integrin act: -63%

How did O=C(O)c1ccccc1C(=O)Nc1cccc([N+](=O)[O-])c1 do in these assays?
RORg inh: 9%; ERG Ets-DNA blk: 2%; Gal4-VP16 FLuc: -3%; Giardia kill: -18; a7 integrin act: 11%

Results for CCOC(=O)c1c(C)cc(O)c(C=O)c1O ?
RORg inh: 11µM*; Gal4-VP16 FLuc: inconclusive

How did Brc1ccccc1/C=N/Nc1ccc2ccccc2n1 do in these assays?
RORg inh: 0.32µM*; ERG Ets-DNA blk: -26%; Gal4-VP16 FLuc: 8.9µM*; Giardia kill: 4; a7 integrin act: -12%

How did COc1ccc(-c2[nH]n(-c3ccc([N+](=O)[O-])cc3)c(=O)c2C=NCCN2CCNCC2)cc1 do in these assays?
RORg inh: 14µM*; Gal4-VP16 FLuc: inconclusive

Results for O=C(Cc1ccccc1)NCC(=O)OCC(=O)c1cccc2ccccc12 ?
Giardia kill: 6

Source: PubChem BioAssay
